Measured values: PubChem BioAssay
The source made the active and inactive calls.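 Rule for the calls: active = growth inhibition above 50% at the single 2 µM test dose, taken to imply half-maximal potency below 2 µM; inactive = the rest.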

test: antimalarial activity against Dd2 strain (AID 2302);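 note: 0% = DMSO untreated growth and 100% = chloroquine plus artemisinin killed control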; settings: P. falciparum Dd2 in RBCs, LDH growth readout, 72 h; at 2 µM; hits give high values

Which growth inhibition does the source give for C[C@@H]1CC[C@H](NC(=O)[C@H](CC2CCCC2)NC(=O)N2CCNCC2)C(=O)CN1S(=O)(=O)c1ccccn1 here?
The growth inhibition was 19% (inactive).

With O=C(Nc1cccc(C(F)(F)F)c1)c1cccc(S(=O)(=O)NCC2CCN(CC3CCCCC3)CC2)c1 as the compound, how does the growth inhibition read?
The growth inhibition was 5% (inactive).

Which growth inhibition does the source give for CCc1cn2c3c(cc(C(=O)N[C@@H](Cc4ccccc4)[C@H](O)CNC(C)C)cc13)N(C)S(=O)(=O)C2 here?
Its growth inhibition is 98% (active).

Which growth inhibition does the source give for O=C(NCCc1cccc(F)c1)c1ccc(N2CCN(c3ccncc3)CC2)cn1 here?
Its growth inhibition is 7% (inactive).

Which growth inhibition does the source give for CCc1cn2c3c(cc(C(=O)N[C@@H](Cc4ccccc4)[C@H](O)CNC4CC4)cc13)N(CC)S(=O)(=O)CC2 here?
The growth inhibition was 99% (active).

For CC(C)(CNCc1cccc(Oc2ccccc2)c1)c1nc(-c2ccc(Cl)c(O)c2)c(-c2ccnc(N)n2)[nH]1, which growth inhibition is on record?
The growth inhibition was 99% (active).

With O=C(Nc1cccc(CN2CCCN(Cc3ccc(O)cc3)CC2)c1)c1cc2ccccc2s1 as the compound, how does the growth inhibition read?
The growth inhibition was 90% (active).

Which growth inhibition does the source give for Cc1nc(-c2cccc(Nc3nccc(NCC(O)c4ccccc4C(F)(F)F)n3)c2)cs1 (stereo not given) here?
Its growth inhibition is 50% (active).

Which growth inhibition does the source give for O=C(CCc1ccccc1)N[C@H](Cc1c[nH]c2ccccc12)C(=O)N1CCC(NCc2ccc3c(c2)Cc2ccccc2-3)CC1 here?
The growth inhibition was 8% (inactive).

With Cc1nn(CC(C)C)c2sc(C(=O)N3CCN(S(=O)(=O)c4ccc(C#N)cc4)CC3)cc12 as the compound, how does the growth inhibition read?
The growth inhibition was 99% (active).

For Cc1cnc(C(=O)Nc2ccc3c(c2)CCCN(Cc2c[nH]c4cnccc24)C3)cn1, which growth inhibition is on record?
The growth inhibition was 20% (inactive).

Which growth inhibition does the source give for COc1ccc(-n2ccnc2SCC(=O)Nc2cc(C(F)(F)F)ccc2Cl)c(OC)c1 here?
The growth inhibition was 76% (active).

With CCCC(=O)Nc1ccc(OCCN(Cc2ccccc2OC(F)(F)F)c2ccc(C(F)(F)F)c(C#N)c2)cc1 as the compound, how does the growth inhibition read?
Its growth inhibition is 97% (active).

With CC(C)c1cccc(OCC2CCN(c3ncc(C(=O)Nc4ccccc4)cc3Cl)CC2)c1 as the compound, how does the growth inhibition read?
The growth inhibition was 88% (active).

With CN(C)C(=O)c1cc(CNCc2ccccc2)ccc1-c1cccc(CNCc2ccc(-c3ccccc3)cc2)c1 as the compound, how does the growth inhibition read?
The growth inhibition was 12% (inactive).

For O=C(Nc1ccc(C(=O)N(Cc2ccc3c(c2)OCO3)C2CCCC2)cc1)c1cccs1, which growth inhibition is on record?
The growth inhibition was 95% (active).

For CN1CCN(c2cc(NC(=O)Nc3ccc(-c4ccncc4)c(Cl)c3)ccc2Br)CC1, which growth inhibition is on record?
The growth inhibition was 99% (active).

For COc1ccc2nccc([C@@H](O)CN3CCC(NCc4cc5ccccn5n4)CC3)c2c1, which growth inhibition is on record?
The growth inhibition was 18% (inactive).

With CCCCN1CCN(CC(O)CNC(=O)Nc2ccc(Cl)cc2)CC1 (stereo not given) as the compound, how does the growth inhibition read?
Its growth inhibition is 99% (active).

With CCCC(CNCc1cccc(OCC)c1)CNc1cc(=O)c2ccccc2[nH]1 (stereo not given) as the compound, how does the growth inhibition read?
Its growth inhibition is 97% (active).

Which growth inhibition does the source give for NS(=O)(=O)c1cccc(-c2ccc3c(=O)[nH]cnc3c2)c1 here?
Its growth inhibition is 100% (active).

For Cc1c(Oc2ccc(-n3ccnc3)cc2)ncnc1N1CCC2(CC1)CNCc1ccccc12, which growth inhibition is on record?
Its growth inhibition is 58% (active).

With CCOC(=O)N[C@@H]1CN[C@@H](C#Cc2cc3c(Nc4ccc(OCc5cccc(F)c5)c(Cl)c4)ncnc3s2)C1 as the compound, how does the growth inhibition read?
Its growth inhibition is 13% (inactive).

With Cc1cccc2[nH]c(-c3ccc(-c4cccc(NC(=O)Nc5ccsc5)c4)s3)nc12 as the compound, how does the growth inhibition read?
The growth inhibition was 29% (inactive).

Which growth inhibition does the source give for CC(CNc1nc(NCC(c2ccccc2)c2ccccc2)c2[nH]cnc2n1)c1ccccc1 (stereo not given) here?
Its growth inhibition is 24% (inactive).

Which growth inhibition does the source give for c1cc2c3c(cccc3c1)NC(CCCCCCCCC1=Nc3cccc4cccc(c34)N1)=N2 here?
Its growth inhibition is 6% (inactive).

Which growth inhibition does the source give for Clc1ccc(-c2[nH]c3ccccc3c2CN2CCC(N3CCCCC3)CC2)cc1 here?
The growth inhibition was 15% (inactive).

With N#Cc1ccc2[nH]cc(CN3CCC4(CC3)CN(CCNCc3ccccc3)C(=O)CO4)c2c1 as the compound, how does the growth inhibition read?
The growth inhibition was -2% (inactive).

With COc1ccc2cc(C(c3nnnn3CC3CCCO3)N3CCc4ccccc43)c(=O)[nH]c2c1 (stereo not given) as the compound, how does the growth inhibition read?
The growth inhibition was 3% (inactive).

With CC1CN(c2ccc(NC(=O)c3cccs3)cc2)CCN1Cc1cccc(F)c1 (stereo not given) as the compound, how does the growth inhibition read?
The growth inhibition was 96% (active).

Which growth inhibition does the source give for NC1=NC(c2ccccc2)N(c2ccccc2)C(N)=N1 (stereo not given) here?
The growth inhibition was 85% (active).

Which growth inhibition does the source give for Cc1[nH]c2ccccc2c1C1CCN(CCCCNC(=O)c2ccc(-c3ccc(C#N)cc3)cc2)CC1 here?
Its growth inhibition is 97% (active).

With Cc1nc2nc(N)nc(N)c2c(C)c1Cc1cccc(C(F)(F)F)c1 as the compound, how does the growth inhibition read?
Its growth inhibition is 23% (inactive).

With O=C(Nc1ccc2nc(-c3ccccc3)[nH]c2c1)c1cc(-c2ccc3c(c2)OCCO3)n[nH]1 as the compound, how does the growth inhibition read?
The growth inhibition was 75% (active).

With CC1(C)CN(CCC2CCC(NC(=O)/C=C/c3ccccc3F)CC2)Cc2ccc(C#N)cc21 (stereo not given) as the compound, how does the growth inhibition read?
Its growth inhibition is 82% (active).

Which growth inhibition does the source give for COc1cc(NC(=O)/C=C/c2cc3ccccc3n2C)ccc1OCCN(C(C)C)C(C)C here?
Its growth inhibition is 68% (active).

Which growth inhibition does the source give for O=C(Nc1ccc2ccccc2n1)c1ccccc1-c1ccccc1 here?
The growth inhibition was 83% (active).

With COc1cc(NC(=O)c2sc(-c3ccc(Cl)cc3)cc2NC(=O)c2cccc(N(C)C)c2)ccc1OCCN1CCCC1 as the compound, how does the growth inhibition read?
Its growth inhibition is 67% (active).

Which growth inhibition does the source give for COc1cc(NC(=O)/C=C/c2cc(F)cc(F)c2F)cc(OCCN2CCN(CCN3CCOCC3)CC2)c1 here?
Its growth inhibition is 94% (active).

For CCOC(=O)c1ccc(NC(=O)N[C@@H](Cc2ccccc2)C(=O)NC2CCN(Cc3ccc(O)c(OC)c3)C2)cc1 (stereo not given in full), which growth inhibition is on record?
The growth inhibition was 0% (inactive).
